From PubChem
Compounds with a hit are over-represented: about 9.9% of the library has one in this group of screens.
MCF10A rereplic = inducers of DNA re-replication in MCF 10A breast cells; MCF 10A DNA re-replication, Hoechst nuclear intensity, 48 h; Potency, µM (series often up to 46.1 µM), for the others: top-dose activity, positive = re-replication, hits mostly activators; 350,000 compounds, 2.9% hits; AID 624296; further: potency means the concentration at half of the fitted maximal effect; % of control where 0% means no effect; nearly all actives have a fitted effect of over 50% in size
SW480 rereplic = DNA re-replication induction in SW480 cells; SW480 DNA re-replication, Hoechst DNA content imaging, 48 h; Potency, µM (titrated, usually from 46.1 µM), for the others: top-dose re-replication activation, hits mostly activators; 340,000 compounds, 1.8% hits; further: potency means the concentration at half of the fitted maximal effect; % of control where 0% means no effect; nearly all actives have a fitted effect of over 55% in size
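SW480 cells exposed to compounds for 48 hr at 37 C, 5% CO2, then Hoechst-stained 40 min. Nuclear DNA content imaged by fluorescence scanning (405 nm excitation, 500-530 nm emission); re-replication scored as increased high-intensity nuclei.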
KB-3-1 cytotox = KB-3-1 parental cell cytotoxicity. Potency, µM (titrated, usually from 46.1 µM), most hits filed as cytotoxic. AID 1347075. 400,000 compounds, 1.4% hits. KB-3-1 viability, CellTiter-Glo ATP luminescence, 72 h; further: potency means the concentration at half of the fitted maximal effect; on the % scale 0 is the no-effect control and ±100 the full control effect; nearly all actives have a fitted effect of over 60% in size
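Cytotoxicity measured as CellTiter-Glo luminescence after 72 h at 37 C. Compound titrations were pinned onto drug-naive KB-3-1 parental adenocarcinoma cells grown in DMEM with 10% FBS, and normalized data fitted to concentration-response curves.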
KB-V1 MDR tox = kills drug-selected multidrug resistant KB-V1 cells | KB-V1 MDR cells viability, CellTiter-Glo, 72 h | Potency, µM (doses to about 46.1 µM), most hits filed as cytotoxic | 400,000 compounds, 3.4% hits; further: potency means the concentration at half of the fitted maximal effect; on the % scale 0 is the no-effect control and ±100 the full control effect; nearly all actives have a fitted effect of over 60% in size
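KB-V1 cells (P-gp-expressing MDR subline of KB-3-1) in phenol-red-free DMEM with 10% FBS were exposed to library compounds over a concentration series for 72 h at 37 degrees C. Viability read by CellTiter-Glo luminescence; concentration-effect curves fitted after normalization.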
IL1B secr inh = blocks inflammasome-driven IL-1 beta release; 360,000 compounds, 4.7% hits; activity change, % at 57.5 µM; THP-1 LPS/ATP IL-1B secretion, AlphaLISA, 16 h; stronger effect = lower value; in the data active means activity change below about -50%; inconclusive means mostly about -30% to -49%; further: on the % scale 0 is the no-effect control and ±100 the full control effect
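Secreted IL-1B measured by AlphaLISA bead assay after 16 h compound exposure of THP-1 cells; compounds (final up to 57.5 uM) added 1 h before LPS (250 ng/mL) and ATP (1.25 mM) stimulation; lower signal means less secretion.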
Starred values were filed as active, the others as inactive; i = inactive; ? = inconclusive; nt = no result shown; [ ] = another dose, or the depositor's remark. Unless noted, the call rests on the fitted dose curve; in most records, active means well fitted curve in the direction sought with a large enough effect; inconclusive means small, poorly fitted or top-dose-only effect, or another doubt; inactive means no such curve, though single readings can be large; an effect the other way counts as inactive or inconclusive.

SMILES | MCF10A rereplic | SW480 rereplic | KB-3-1 cytotox | KB-V1 MDR tox | IL1B secr inh
CC(NC(=O)c1ccc2c(c1)OCO2)C(c1cccs1)N1CCN(c2ccccc2)CC1 (stereo not drawn) | 0% | ? | i | i | -25
CN(C)S(=O)(=O)c1ccc(SCC(=O)Nc2cccc(S(=O)(=O)N3CCCC3)c2)nc1 | -1% | -4% | i | i | 24
CC(C)(C)Nc1c2ccccc2nc2ccccc12 | 15µM* | 23µM* | i | i | -92*
Cc1noc(-c2ccc(NC(C)c3ccccc3)c([N+](=O)[O-])c2)n1 (stereo not drawn) | nt | nt | i | i | nt
Cc1nn(-c2ccc(Cl)cn2)c2c1C(=O)CC(C)(C)C2Br (stereo not drawn) | 79% | ? | i | i | 3
CC(=O)Nc1ccccc1NC(=O)c1cc(C)ccc1C | 3% | -3% | i | i | 16
O=[N+]([O-])c1ccc(Sc2nccn2Cc2ccccc2)c([N+](=O)[O-])c1 | 21µM* | ? | i | ? | -108*
O=C(c1ccc(OC2CCN(Cc3ccc(F)cc3)CC2)cc1)N1CCCC1 | 23% | 5% | i | i | -7
CCc1ccccc1NC(=O)CN(C)C(=O)Cn1cnc2ccc(Cl)cc2c1=O | -1% | 2% | i | i | -15
Cc1[nH]c(=O)[nH]c(=O)c1S(=O)(=O)Nc1cccc(Cl)c1C | nt | nt | i | ? | nt
COc1ccccc1Nc1nc(N)nc(CSC(=S)N2CCN(c3ccccc3)CC2)n1 | -23%[9.22 µM] | -17% | i | ? | -8
CCCCC | -2% | -2% | nt | nt | nt
O=c1c2ccc(F)cc2sn1-c1ccccc1 | nt | nt | ? | ? | -106*
N#Cc1cnc2nc1NCCCCCCC2 | nt | nt | ? | 5.2µM* | 32
CS(=O)(=O)N(CC(=O)N1CCCCCC1)c1cccc(Br)c1 | 1% | 2% | i | 21µM* | -7
CC(=O)NC1=C(Nc2ccc(N(C)C)cc2)C(=O)c2ccccc2C1=O | 8% | 18% | i | i | 30
Cc1ccccc1N=C1NN=C(c2ccccc2F)CS1 | 27% | ? | i | i | -6
Cc1ccc(C(=O)C(c2ccccc2)N2Cc3ccccc3C2=N)cc1 (stereo not drawn) | 21µM* | ? | ? | ? | -81*
CCN(CC)c1ccc(/C=N/NC(=O)c2cccc(S(=O)(=O)N3CCOCC3)c2)c(O)c1 | 15µM* | ? | 7.3µM* | ? | 200
CCOC(=O)/C(=C/c1c(C)n(C)c2ccc([N+](=O)[O-])cc12)C(C)=O | 15µM* | ? | 23µM* | ? | -104*
CN(C)c1ccc(N/C=C/C(=O)c2ccccc2)cc1 | ? | ? | i | ? | -11
Cc1cccn2c(=O)c(C=O)c(Cl)nc12 | ? | ? | i | ? | -96*
CCN(CC)CCn1c2c(c(SCC(=O)Nc3cccc4ccccc34)nc1=O)CCCC2 | -1% | 0% | i | i | -66*
CCCN(CCC)CC(O)Cn1cc(/C=C/C(=O)c2cccs2)c2ccccc21 (stereo not drawn) | ? | 16µM* | ? | ? | -104*
CCN(CC1COc2ccccc2O1)S(=O)(=O)c1ccc(C)cc1 (stereo not drawn) | 22% | 15% | i | 23µM* | -1
SMILES | MCF10A rereplic | SW480 rereplic | KB-3-1 cytotox | KB-V1 MDR tox | IL1B secr inh
CCOC(=O)Nc1ccc2c(c1)N(C(=O)CN)c1ccccc1CC2 | ? | -37% | i | i | -63*
CCCOc1ccc(C(F)(F)F)cc1NS(=O)(=O)c1ccc(Cl)nc1 | ? | ? | i | i | -65*
Cc1ccc2onc(CNC(=O)N3CCN(c4cccc(C)c4C)CC3)c2c1 | nt | nt | i | i | nt
O=C(CSc1nn(-c2ccc(Cl)cc2)c(=S)s1)N1CCN(C(=O)c2ccco2)CC1 | ? | ? | i | ? | -1
CCOc1ccc(CCNc2ncnc3onc(C)c23)cc1OCC | nt | nt | 2.6µM* | i | nt
Cc1cccc(N2CCN(C(=O)C3CCCCC3)CC2)c1C | 17% | 1% | i | ? | -65*
CCOC(=O)C1(C)CCN1C(=O)c1cc(F)ccc1C (stereo not drawn) | nt | nt | i | i | 8
O=C(NCCc1ccc2c(c1)OCCO2)c1ccc(F)cc1 | 4% | nt | i | 23µM* | 0
CC(C)(C)NC(=O)CON=C1c2ccccc2-c2ccccc21 | ? | 4% | i | 16µM* | ?
CN(c1ccccc1)S(=O)(=O)c1cccc(NC(=O)c2ccc(Cl)c([N+](=O)[O-])c2)c1 | ? | 4% | 21µM* | 16µM* | -88*
O=C(N/N=C/c1cccc(OC(=O)c2cccc(Br)c2)c1)c1ccncc1 | ? | 15% | i | i | 2
Cc1noc(-c2ccc(N(C)Cc3ccccc3)c([N+](=O)[O-])c2)n1 | nt | nt | i | i | nt
CC(C)(C)NC(=O)COc1ccc(CNCc2ccccn2)cc1 | 16µM* | -2% | i | i | -9
C[C@]12c3[nH]c4cc(-c5ccco5)ccc4c3CCN1C(=O)[C@@H](CC(=O)NCc1ccco1)C[C@@H]2C(=O)N1CCOCC1 | 1% | -6% | i | i | -8
N#CC(=C1C=CC(=NO)C(Cl)=C1)c1ccc(Cl)cc1 | ? | ? | ? | ? | -54*
C/C(=N\NC(=O)c1c(Br)c(C)nn1C)c1ccc(NC(=O)C(C)Oc2ccc(Cl)cc2C)cc1 (stereo not drawn) | 16µM* | 9% | i | i | -11
Cc1cc([N+](=O)[O-])ccc1-c1ccc(/C=N/NC(=O)Cc2ccccc2)o1 | ? | 25% | i | i | -9
CNC(=S)N1N=C(c2ccccc2)CC1c1ccccc1Cl (stereo not drawn) | ? | 10% | ? | i | 27
CCc1ccc(-c2cc(C(=O)N/N=C/c3c[nH]c4ccccc34)[nH]n2)cc1 | 21µM* | 6.5µM* | ? | ? | -53*
CCC(C)Sc1ccc(-c2nc3ccc(Cl)cn3c2NCc2ccccc2)cc1 (stereo not drawn) | 12µM* | 15% | i | i | -7
CN(C)c1ccc(N=c2sc3ccccc3n2C)cc1 | -12% | ? | i | i | -51*
CCOC(=O)Cn1nc(C)c(NC(=O)COc2ccc(OC)cc2)c1C | -15% | -3% | i | i | 24
CCCCCCCCCCCCCCCC(=O)OC(CC(=O)O)C[N+](C)(C)C (stereo not drawn) | -1% | 0.58µM* | 3.7µM* | i | 0
Cc1ccccc1-n1c(CSC(=N)N)nc2ccccc2c1=O | ? | ? | i | i | 0
